Laboratory results reported in PubChem BioAssay AID1159580 (chemical genetic matrix, 2015).
Out of some 5,500 compounds screened, about 2,000 (36%) were called active. Another 18% or so got no clear call; they are omitted. No stated cut-off is given here; in the data, active means normalized growth mostly below about 0.91 (no sharp cut-off); inconclusive means no clear call, values can overlap the other calls; inactive means mostly above about 0.92. Some of the results follow.

Assay: chemical genetic growth profiling, strain panel (AID 1159580);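 further: tested at 20 µM; growth read once vehicle control cultures reached saturation at 30 °C; 1 = growth at the plate median or of vehicle wells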
Settings: growth OD

Measured: normalized growth

NCc1ccc(S(N)(=O)=O)cc1
inactive: S. cerevisiae deletion strains, locus YKL009W, strain mrt4, stronger effect = lower value 0.974 | S. cerevisiae deletion strains, locus YKL068W, stronger effect = lower value 0.987 | S. cerevisiae deletion strains, locus YKL085W, strain MDH1 (second series), stronger effect = lower value 0.982 | S. cerevisiae deletion strains, locus YKL085W, strain MDH1, stronger effect = lower value 0.982 | S. cerevisiae deletion strains, locus YKL160W, strain elf1, stronger effect = lower value 1.06 | S. cerevisiae deletion strains, locus YKL190W, strain CNB1, stronger effect = lower value 1.01 | S. cerevisiae deletion strains, locus YKR001C, strain vps1, stronger effect = lower value 1.02 | S. cerevisiae deletion strains, locus YKR026C, strain gcn3, stronger effect = lower value 1.01 | S. cerevisiae deletion strains, locus YKR091W, strain srl3, stronger effect = lower value 1 | S. cerevisiae deletion strains, locus YLL001W, strain dnm1, stronger effect = lower value 1.05 | S. cerevisiae deletion strains, locus YLL026W, stronger effect = lower value 1 | S. cerevisiae deletion strains, locus YLL041C, strain sdh2, stronger effect = lower value 0.996 | S. cerevisiae deletion strains, locus YLR027C, strain aat2, stronger effect = lower value 1.01 | S. cerevisiae deletion strains, locus YLR039C, strain RIC1, stronger effect = lower value 0.986 | S. cerevisiae deletion strains, locus YLR058C, strain SHM2, stronger effect = lower value 0.984 | S. cerevisiae deletion strains, locus YLR102C, strain apc9, stronger effect = lower value 0.988 | S. cerevisiae deletion strains, locus YLR113W, strain HOG1, stronger effect = lower value 1.01 | S. cerevisiae deletion strains, locus YLR221C, strain rsa3, stronger effect = lower value 1.05 | S. cerevisiae deletion strains, locus YLR258W, strain gsy2, stronger effect = lower value 1.01 | S. cerevisiae deletion strains, locus YLR262C, strain YPT6 (second series), stronger effect = lower value 1.04 | S. cerevisiae deletion strains, locus YLR262C, strain YPT6, stronger effect = lower value 1.02 | S. cerevisiae deletion strains, locus YLR268W, strain sec22, stronger effect = lower value 0.988 | S. cerevisiae deletion strains, locus YLR320W, strain mms22, stronger effect = lower value 1.06 | S. cerevisiae deletion strains, locus YLR330W, strain CHS5, stronger effect = lower value 0.989 | S. cerevisiae deletion strains, locus YLR342W, strain FKS1 (second series), stronger effect = lower value 1 | S. cerevisiae deletion strains, locus YLR342W, strain FKS1, stronger effect = lower value 1.01 | S. cerevisiae deletion strains, locus YLR357W, strain rsc2, stronger effect = lower value 1.01 | S. cerevisiae deletion strains, locus YLR370C, strain arc18, stronger effect = lower value 1.01 | S. cerevisiae deletion strains, locus YLR371W, strain rom2, stronger effect = lower value 0.985 | S. cerevisiae deletion strains, locus YLR384C, strain iki3, stronger effect = lower value 1.01 | S. cerevisiae deletion strains, locus YLR418C, strain cdc73, stronger effect = lower value 0.954 | S. cerevisiae deletion strains, locus YML016C, strain PPZ1, stronger effect = lower value 0.995 | S. cerevisiae deletion strains, locus YML032C, strain rad52, stronger effect = lower value 0.99 | S. cerevisiae deletion strains, locus YML120C, strain ndi1, stronger effect = lower value 1.04 | S. cerevisiae deletion strains, locus YML124C, strain tub3, stronger effect = lower value 0.99 | S. cerevisiae deletion strains, locus YMR058W, strain fet3, stronger effect = lower value 1.02 | S. cerevisiae deletion strains, locus YMR078C, strain ctf18, stronger effect = lower value 0.978 | S. cerevisiae deletion strains, locus YMR125W, strain sto1, stronger effect = lower value 1.04 | S. cerevisiae deletion strains, locus YMR129W, stronger effect = lower value 1 | S. cerevisiae deletion strains, locus YMR205C, strain PFK2, stronger effect = lower value 1.05 | S. cerevisiae deletion strains, locus YMR223W, strain ubp8, stronger effect = lower value 0.962 | S. cerevisiae deletion strains, locus YMR231W, strain pep5, stronger effect = lower value 0.993 | S. cerevisiae deletion strains, locus YMR263W, strain SAP30, stronger effect = lower value 0.999 | S. cerevisiae deletion strains, locus YMR307W, strain GAS1, stronger effect = lower value 1.01 | S. cerevisiae deletion strains, locus YNL067W, strain RPL9B, stronger effect = lower value 1 | S. cerevisiae deletion strains, locus YNL071W, strain lat1, stronger effect = lower value 1.01 | S. cerevisiae deletion strains, locus YNL153C, strain GIM3, stronger effect = lower value 1.01 | S. cerevisiae deletion strains, locus YNL183C, strain NPR1, stronger effect = lower value 0.956 | S. cerevisiae deletion strains, locus YNL209W, strain ssb2, stronger effect = lower value 1 | S. cerevisiae deletion strains, locus YNL233W, strain BNI4, stronger effect = lower value 0.99 | S. cerevisiae deletion strains, locus YNL248C, strain rpa49, stronger effect = lower value 1.04 | S. cerevisiae deletion strains, locus YNL250W, strain rad50, stronger effect = lower value 0.967 | S. cerevisiae deletion strains, locus YNL271C, strain bni1, stronger effect = lower value 0.985 | S. cerevisiae deletion strains, locus YNL298W, strain CLA4, stronger effect = lower value 0.991 | S. cerevisiae deletion strains, locus YNL307C, strain MCK1, stronger effect = lower value 0.992 | S. cerevisiae deletion strains, locus YNL322C, strain KRE1 (second series), stronger effect = lower value 1.02 | S. cerevisiae deletion strains, locus YNL322C, strain KRE1, stronger effect = lower value 0.999 | S. cerevisiae deletion strains, locus YNR049C, strain mso1, stronger effect = lower value 0.999 | S. cerevisiae deletion strains, locus YNR052C, strain pop2, stronger effect = lower value 0.987 | S. cerevisiae deletion strains, locus YOL006C, strain TOP1, stronger effect = lower value 0.97 | S. cerevisiae deletion strains, locus YOL012C, strain htz1 1.28 | S. cerevisiae deletion strains, locus YOL147C, strain pex11, stronger effect = lower value 0.985 | S. cerevisiae deletion strains, locus YOR001W, strain rrp6, stronger effect = lower value 0.972 | S. cerevisiae deletion strains, locus YOR061W, strain CKA2, stronger effect = lower value 0.993 | S. cerevisiae deletion strains, locus YOR069W, strain VPS5, stronger effect = lower value 0.99 | S. cerevisiae deletion strains, locus YOR070C, strain gyp1, stronger effect = lower value 1.01 | S. cerevisiae deletion strains, locus YOR080W, strain dia2, stronger effect = lower value 0.996 | S. cerevisiae deletion strains, locus YOR083W, strain WHI5, stronger effect = lower value 1.06 | S. cerevisiae deletion strains, locus YOR106W, strain vam3, stronger effect = lower value 1.06 | S. cerevisiae deletion strains, locus YOR136W, strain idh2, stronger effect = lower value 0.992 | S. cerevisiae deletion strains, locus YOR144C, strain elg1, stronger effect = lower value 0.987 | S. cerevisiae deletion strains, locus YOR184W, strain ser1, stronger effect = lower value 1 | S. cerevisiae deletion strains, locus YOR231W, strain MKK1, stronger effect = lower value 1.01 | S. cerevisiae deletion strains, locus YOR265W, strain rbl2, stronger effect = lower value 1.02 | S. cerevisiae deletion strains, locus YOR270C, strain vph1, stronger effect = lower value 1.06 | S. cerevisiae deletion strains, locus YOR290C, strain snf2, stronger effect = lower value 1.02 | S. cerevisiae deletion strains, locus YOR316C, strain cot1, stronger effect = lower value 0.993 | S. cerevisiae deletion strains, locus YPL051W, strain arl3, stronger effect = lower value 1.03 | S. cerevisiae deletion strains, locus YPL055C, strain LGE1, stronger effect = lower value 1.01 | S. cerevisiae deletion strains, locus YPL078C, strain atp4, stronger effect = lower value 1.06 | S. cerevisiae deletion strains, locus YPL106C, strain sse1, stronger effect = lower value 1.03 | S. cerevisiae deletion strains, locus YPL240C, strain hsp82, stronger effect = lower value 1.01 | S. cerevisiae deletion strains, locus YPL241C, strain CIN2, stronger effect = lower value 0.998 | S. cerevisiae deletion strains, locus YPL256C, strain CLN2, stronger effect = lower value 1.01 | S. cerevisiae deletion strains, locus YPR119W, strain clb2, stronger effect = lower value 0.993 | S. cerevisiae deletion strains, locus YPR141C, strain kar3, stronger effect = lower value 0.976 | S. cerevisiae deletion strains, locus YPR163C, strain tif3, stronger effect = lower value 0.995 | S. cerevisiae deletion strains, locus YPR167C, strain met16, stronger effect = lower value 0.99 | S. cerevisiae deletion strains, strain wtn01, stronger effect = lower value 0.987 | S. cerevisiae strains, strain wild type, stronger effect = lower value 1.01
